Source: PubChem BioAssay (NCI)
Compounds without any hit were thinned out: in the full panel of roughly 79,000, 15% have a hit. Active and inactive are the calls of the source. Cut-off read from the data, not from the text of the source: active = growth inhibition above about 70%; inactive = the rest.

Key:
[1] = NCI Yeast Anticancer Drug Screen. Data for the mec2-1 strain (AID 157); details: S. cerevisiae mec2-1 strain, active compounds read high
Procedure, shortened: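 Cells of the genetically defined mec2-1 yeast strain are incubated with test compound. Inhibition of growth is calculated against vehicle-treated controls.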

[2] = NCI Yeast Anticancer Drug Screen. Data for the rad14 strain (AID 159);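 note: 0% = growth of vehicle-treated control cultures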; details: S. cerevisiae rad14 strain growth inhibition, active compounds read high
Procedure, shortened: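 Screen for anticancer potential: a yeast strain altered in DNA damage repair is grown with compound, and reduced growth is quantified against vehicle controls.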

[3] = NCI Yeast Anticancer Drug Screen. Data for the sgs1 mgt1 strain (AID 161);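 note: 0% = growth of cultures given vehicle only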; details: S. cerevisiae sgs1 mgt1 strain, active compounds read high
Procedure, shortened: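 Inhibition of yeast growth, normalised to vehicle-treated controls, is reported for a strain bearing genetic alterations in DNA damage repair.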

[4] = NCI Yeast Anticancer Drug Screen. Data for the CLN2oe strain (AID 163);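 note: 0% = growth of vehicle-only control cultures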; details: S. cerevisiae CLN2oe strain, active compounds read high
Procedure, shortened: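 Strain altered in cell-cycle control, incubated with compound; growth compared to solvent-treated controls.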

[5] = NCI Yeast Anticancer Drug Screen. Data for the cln2 rad14 strain (AID 165);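 note: 0% = growth equal to vehicle treated cultures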; details: S. cerevisiae cln2 rad14 strain, active compounds read high
Procedure, shortened: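 The screen exposed genetically defined yeast (cln2 rad14) to test compounds and scored growth inhibition relative to vehicle-treated controls.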

[6] = NCI Yeast Anticancer Drug Screen. Data for the bub3 strain (AID 167); details: S. cerevisiae bub3 mutant strain, active compounds read high
Procedure, shortened: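 Screening used yeast with an engineered genetic alteration affecting cell cycle control. Compound-exposed cultures were compared with vehicle cultures, and reduced growth was taken as inhibition.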

[7] = NCI Yeast Anticancer Drug Screen. Data for the wt2 strain (AID 169);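 note: 0% = growth of vehicle-treated yeast cultures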; details: S. cerevisiae wt2 strain growth inhibition, active compounds read high
Procedure, shortened: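 Steps: yeast strain treated with compound; growth recorded; inhibition calculated relative to cultures given vehicle alone.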

[8] = NCI Yeast Anticancer Drug Screen. Data for the mlh1 strain (AID 171);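 note: 0% = growth of vehicle-treated control cultures of the same strain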; details: S. cerevisiae mlh1 strain growth inhibition, active compounds read high
Procedure, shortened: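 Yeast screen: mutant strain plus compound, growth scored against vehicle control wells.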

[9] = NCI Yeast Anticancer Drug Screen. Data for the sgs1 strain (AID 173);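 note: 0% = growth of vehicle-only control cultures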; details: S. cerevisiae sgs1 mutant, active compounds read high
Procedure, shortened: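 Inhibition of yeast growth served as the measure. The mutant strain was treated with each compound, and growth was normalised to cultures receiving vehicle alone.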

[10] = NCI Yeast Anticancer Drug Screen. Data for the mlh1 rad18 strain (AID 175); details: S. cerevisiae mlh1 rad18 strain growth inhibition, active compounds read high
Procedure, shortened: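 Compound-treated yeast growth, normalised to vehicle controls. Strain bears defined DNA repair mutations.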

[11] = NCI Yeast Anticancer Drug Screen. Data for the rad18 strain (AID 177); details: S. cerevisiae rad18 mutant growth inhibition, active compounds read high
Procedure, shortened: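 Inhibition values reflect reduced yeast growth compared with vehicle-treated controls, using a strain engineered with a DNA damage repair defect.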

[12] = NCI Yeast Anticancer Drug Screen. Data for the rad52 strain (AID 147);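 note: 0% = growth of vehicle-treated control cultures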; details: S. cerevisiae rad52 mutant growth inhibition, active compounds read high
Procedure, shortened: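 Genetically altered yeast (DNA damage repair defect) treated with compound; inhibition calculated relative to vehicle.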

[13] = NCI Yeast Anticancer Drug Screen. Data for the wt1 strain (AID 149);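 note: 0% = growth of vehicle-treated wt1 cultures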; details: S. cerevisiae wt1 strain (SPY 50644) growth inhibition, active compounds read high
Procedure, shortened: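 Using yeast strain wt1, compound-induced growth inhibition was determined against vehicle-treated cultures.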

[14] = NCI Yeast Anticancer Drug Screen. Data for the rad50EPP+ strain (AID 151);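 note: 0% = growth of vehicle-treated control cultures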; details: S. cerevisiae rad50 mutant strain, active compounds read high
Procedure, shortened: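 Strain rad50EPP+; compound exposure; % growth inhibition vs vehicle.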

[15] = NCI Yeast Anticancer Drug Screen. Data for the mgt1 strain (AID 153); details: S. cerevisiae mgt1 mutant growth inhibition, active compounds read high
Procedure, shortened: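 Read-out: yeast growth inhibition vs vehicle control. Strain mgt1, drawn from a panel altered in DNA damage repair or cell cycle control.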

[16] = NCI Yeast Anticancer Drug Screen. Data for the rad50 strain (AID 155);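 note: 0% = growth of vehicle-only cultures of the same strain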; details: S. cerevisiae rad50 strain growth inhibition, active compounds read high
Procedure, shortened: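 Relative growth inhibition (compound vs vehicle) was measured in yeast with a defined repair-gene alteration.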

[17] = at 5.0 µM (retest, dose inferred, filed as 0.5)
[18] = at 50.0 µM (retest, dose inferred, filed as 5.0)

Measured: growth inhibition

O=C1C=C(CN(CCCl)CCCl)C(=O)C=C1CN(CCCl)CCCl
inactive: [1]; [17] 0% | [1]; at 11.0 µM -3% | [1]; at 33.0 µM 3% | [1]; [18] 12% | [1]; at 50.0 µM 26.1% | [1]; at 100.0 µM 15% | [2]; at 1.2 µM 1% | [2]; at 3.7 µM 4% | [2]; at 11.0 µM 9% | [2]; at 33.0 µM 28% | [2]; at 100.0 µM 61% | [3]; [17] -2% | [3]; [18] 24% | [3]; at 50.0 µM 35.2% | [4]; at 1.2 µM -7% | [4]; at 3.7 µM -8% | [4]; at 11.0 µM -11% | [4]; at 33.0 µM -7% | [4]; at 100.0 µM -12% | [5]; [17] -3% | [5]; [18] 8% | [5]; at 50.0 µM 7.6% | [6]; at 1.2 µM -2% | [6]; at 3.7 µM -6% | [6]; [17] -1% | [6]; at 11.0 µM -7% | [6]; at 33.0 µM -6% | [6]; [18] 8% | [6]; at 50.0 µM 1.95% | [6]; at 100.0 µM -9% | [7]; at 1.2 µM 0% | [7]; at 3.7 µM -3% | [7]; at 11.0 µM -1% | [7]; at 33.0 µM -1% | [7]; at 100.0 µM 4% | [8]; at 1.2 µM -1% | [8]; at 3.7 µM -1% | [8]; at 11.0 µM -1% | [8]; at 33.0 µM 2% | [8]; at 100.0 µM 6% | [9]; at 1.2 µM 0% | [9]; at 3.7 µM 1% | [9]; at 11.0 µM 1% | [9]; at 33.0 µM 12% | [9]; at 100.0 µM 28% | [10]; [17] 2% | [10]; [18] 36% | [11]; at 1.2 µM 4% | [11]; at 3.7 µM 13% | [11]; at 11.0 µM 29%
active: [10]; at 50.0 µM 73.6% | [11]; at 33.0 µM 86% | [11]; at 100.0 µM 90%

CCOC(=O)C1=C(C(=O)OCC)C2(c3ccccc3)N(O1)c1ccccc1C2(C)C (stereo unspecified)
active: [12]; at 100.0 µM 71% | [15]; at 100.0 µM 78% | [1]; at 100.0 µM 74% | [3]; [17] 71% | [3]; [18] 71% | [3]; at 50.0 µM 79.8% | [4]; at 100.0 µM 79% | [6]; at 100.0 µM 77% | [7]; at 100.0 µM 75% | [8]; at 100.0 µM 80% | [9]; at 100.0 µM 81%
inactive: [12]; at 1.2 µM -3% | [12]; at 3.7 µM -2% | [12]; at 11.0 µM 0% | [12]; at 33.0 µM 3% | [13]; at 1.2 µM -2% | [13]; at 3.7 µM -5% | [13]; at 11.0 µM -4% | [13]; at 33.0 µM -1% | [13]; at 100.0 µM 54% | [14]; at 1.2 µM -6% | [14]; at 3.7 µM -7% | [14]; at 11.0 µM -5% | [14]; at 33.0 µM -6% | [14]; at 100.0 µM 15% | [15]; at 1.2 µM -1% | [15]; at 3.7 µM 0% | [15]; at 11.0 µM -1% | [15]; at 33.0 µM -3% | [16]; at 1.2 µM -1% | [16]; at 3.7 µM -2% | [16]; [17] 54% | [16]; at 11.0 µM -3% | [16]; at 33.0 µM -1% | [16]; [18] 54% | [16]; at 50.0 µM 63% | [16]; at 100.0 µM 67% | [1]; at 1.2 µM -3% | [1]; at 3.7 µM -3% | [1]; [17] 35% | [1]; at 11.0 µM -5% | [1]; at 33.0 µM -7% | [1]; [18] 35% | [1]; at 50.0 µM 27.5% | [2]; at 1.2 µM 0% | [2]; at 3.7 µM -4% | [2]; at 11.0 µM -3% | [2]; at 33.0 µM -8% | [2]; at 100.0 µM 62% | [4]; at 1.2 µM -4% | [4]; at 3.7 µM -2% | [4]; at 11.0 µM -4% | [4]; at 33.0 µM -5% | [5]; [17] 6% | [5]; [18] 6% | [5]; at 50.0 µM 43.3% | [6]; at 1.2 µM -6% | [6]; at 3.7 µM -5% | [6]; [17] 31% | [6]; at 11.0 µM 8% | [6]; at 33.0 µM 13% | [6]; [18] 31% | [6]; at 50.0 µM 44.4% | [7]; at 1.2 µM -2% | [7]; at 3.7 µM -3% | [7]; at 11.0 µM -2% | [7]; at 33.0 µM 0% | [8]; at 1.2 µM -3% | [8]; at 3.7 µM -6% | [8]; at 11.0 µM -5% | [8]; at 33.0 µM -3% | [9]; at 1.2 µM -5% | [9]; at 3.7 µM -5% | [9]; at 11.0 µM -6% | [9]; at 33.0 µM -2% | [10]; [17] 32% | [10]; [18] 32% | [10]; at 50.0 µM 15.4% | [11]; at 1.2 µM -4% | [11]; at 3.7 µM -11% | [11]; at 11.0 µM -12% | [11]; at 33.0 µM -4% | [11]; at 100.0 µM 68%
